# According to PubChem BioAssay (NCI):
# The panel holds about 79,000 compounds, 15% with a hit somewhere; the sample as a whole holds those more often. Values without a mark were called inactive. Calls of active or inactive are those of the source. Rule as the data show it: active = growth inhibition above about 70%; inactive = the rest.
# Columns and labels:
# [1] = NCI Yeast Anticancer Drug Screen. Data for the rad50 strain (AID 155);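 also: 0% = growth of vehicle-only cultures of the same strain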; settings: S. cerevisiae rad50 strain growth inhibition; at 50.0 µM; active compounds read high
# In short: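 Genetically altered yeast (DNA repair pathway); compound treatment; growth inhibition vs vehicle ctrl.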
# [2] = NCI Yeast Anticancer Drug Screen. Data for the mec2-1 strain (AID 157); settings: S. cerevisiae mec2-1 strain, at 50.0 µM, active compounds read high
# In short: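 Compounds were applied to mec2-1 yeast cells. Their growth was then compared with that of vehicle-treated cultures to give growth inhibition.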
# [3] = NCI Yeast Anticancer Drug Screen. Data for the sgs1 mgt1 strain (AID 161);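 also: 0% = growth of cultures given vehicle only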; settings: S. cerevisiae sgs1 mgt1 strain, at 50.0 µM, active compounds read high
# In short: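 Yeast cells carrying a defined DNA-repair defect were exposed to test compounds. Growth inhibition was measured relative to vehicle-treated controls.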
# [4] = NCI Yeast Anticancer Drug Screen. Data for the cln2 rad14 strain (AID 165);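 also: 0% = growth equal to vehicle treated cultures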; settings: S. cerevisiae cln2 rad14 strain, at 50.0 µM, active compounds read high
# In short: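 Strain: cln2 rad14 yeast, altered in cell cycle control and DNA damage repair. Read-out: growth inhibition vs vehicle.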
# [5] = NCI Yeast Anticancer Drug Screen. Data for the bub3 strain (AID 167); settings: S. cerevisiae bub3 mutant strain, at 50.0 µM, active compounds read high
# In short: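 Yeast carrying a defined mutation is treated with each compound, and growth is compared with that of vehicle-exposed cells to give inhibition.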
# [6] = NCI Yeast Anticancer Drug Screen. Data for the mlh1 rad18 strain (AID 175); settings: S. cerevisiae mlh1 rad18 strain growth inhibition; at 50.0 µM; active compounds read high
# In short: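 A repair-deficient yeast strain is exposed to test compound, and growth is scored relative to vehicle-treated controls.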
SMILES,growth inhibition [1],growth inhibition [2],growth inhibition [3],growth inhibition [4],growth inhibition [5],growth inhibition [6]
CC(=O)Nc1cc(Cl)cc2[nH]c(C)nc12,17.1%,-3%,-0.6%,-0.25%,12.8%,37.4%
CCCOS(=O)(=O)O,-13.7%,-15.1%,1.7%,7%,6.65%,15.2%
CCCOC(=O)c1ccc(C(C)C)cc1,1.1%,0.8%,-5.3%,3.7%,2.25%,-1%
CCOc1nc(N)nc(C)c1N=Nc1ccc(C)cc1,1.75%,-8.45%,-4.5%,-34.4%,-5.05%,2.45%
CC[N+](CC)=c1ccc2nc3c(cc(Nc4ccccc4)c4ccccc43)oc-2c1.[Cl][Zn][Cl],18.4%,1.4%,22.2%,20.9%,-0.55%,15.4%
Nc1nc(N)c2nc3c(nc2n1)CCCCCC3,4.25%,-4%,4.25%,-19.4%,-3.2%,2.55%
O=C1CCC(=O)N2C(=O)CCC(=O)N12,-33.5%,-26.3%,-18.9%,-15.3%,0.45%,3.45%
Clc1ccccc1Nc1c2ccccc2nc2ccccc12,94.5% (active),98.1% (active),85.1% (active),96.3% (active),88.7% (active),97.7% (active)
O=C(NNC(=O)c1cccc(Br)c1)c1ccccc1,4.05%,-37.6%,-0.1%,5.65%,-7.15%,-3.15%
O=[N+]([O-])c1cccnc1Sc1ncccn1,-7.25%,-12.2%,-10.2%,-23.1%,-25.6%,-6.2%
CC1=CC2C3C(=O)OC(=O)C3C1C(Cc1ccccc1)N2C (configuration not stated),14.5%,-1.85%,10.6%,12.9%,-6.55%,21.5%
O=C1c2ccccc2C(=O)N1c1ccc(Cl)cc1,3.5%,9.9%,12.6%,1.2%,22.8%,6.85%
CNc1c2c(nc3ccccc13)CCCC2,1.95%,-10.3%,-10.1%,-44.4%,15.1%,-19.2%
Cc1cc([N+](=O)[O-])ccc1N=Nc1ccc([N+](=O)[O-])cc1C,-0.6%,-1.9%,1.2%,-49.1%,5.4%,-8.65%
CS(=O)(=O)C(CCC(=O)c1cccs1)C(=O)c1ccccc1 (configuration not stated),-2.95%,3.25%,-6.65%,1.85%,0.2%,14.4%
Cc1cc(C(=O)c2ccccc2)ccc1[N+](=O)[O-],23.1%,-11%,-7.35%,-0.5%,-0.65%,7.1%
Cc1cc(=S)cc(C)[nH]1,17.1%,5.5%,11.3%,2.1%,0.45%,33.4%
CS(=O)(=O)Oc1c(Cl)cc(Cl)c2cccnc12,7.8%,-1.1%,-3.75%,-13.7%,1.2%,11.2%
O=C1C=C(c2ccccc2)C(=O)C(c2ccccc2)=C1c1ccccc1,73.2% (active),88.2% (active),88.8% (active),80% (active),78.2% (active),89.6% (active)
COc1cc(NCCC(=O)O)c2ncccc2c1,-25.1%,-19.2%,-41.9%,-18.8%,-24.2%,0.7%
CCOC(=O)Nc1ccccc1F,4.4%,-16.1%,-3.95%,-6.15%,4.75%,9%

SMILES,growth inhibition [1],growth inhibition [2],growth inhibition [3],growth inhibition [4],growth inhibition [5],growth inhibition [6]
CC(C)CNC(=O)/C=C/c1ccc2c(c1)OCO2,13.5%,-19.1%,-1.4%,3.4%,6.45%,-15.1%
O=[N+]([O-])c1ccc(S(=O)(=O)n2cccc2)cc1,0.9%,8.8%,-8.05%,-20.9%,3.6%,-19.8%
CC(C)COc1ccc(O)cc1,8.95%,-3.55%,-16.5%,-43.5%,-11%,3.35%
COc1cc2c[n+](C)c3c(c2cc1OC)Cc1cc2c(cc1-3)OCO2,-27.5%,-13.2%,1.8%,18.9%,-14.7%,6.25%
O=S(=O)(Nc1nc2ccccc2nc1N1CCCCCC1)c1ccccc1,-7.25%,-8.35%,20.5%,4.7%,7.65%,-23.8%
CSc1cc(Cl)c(C)cc1S(=O)(=O)NC(=O)NNc1cccc(C(F)(F)F)n1,15.2%,5.25%,9.5%,-5.4%,-4.9%,24.6%
CC(=O)NCCC1CN(C(=O)/C=C/I)c2ccccc21 (configuration not stated),-8.4%,30.4%,4.55%,37.7%,24.6%,-17.4%
CC1=CC(C/C(C)=C/COc2ccc3ccc(=O)oc3c2)OC1=O (configuration not stated),8.15%,-38.9%,11.7%,11.3%,-0.8%,7.75%
C=CC(Br)(CBr)CCC(Cl)C(C)C (configuration not stated),86.2% (active),90.7% (active),90.8% (active),91.7% (active),90.3% (active),90.5% (active)
CCCCCC(=O)NC(=O)Nc1ccccc1OC,-13.6%,-1.05%,-4.35%,-24.1%,0.65%,-1.55%
CCC1CCC(Cc2ccncc2)CC1 (configuration not stated),3.65%,-7.4%,-11.9%,-78.9%,13.4%,-0.9%
Cc1cc(S(=O)(=O)/N=C(/NN)Nc2ccc(Cl)cc2)c(S)cc1Cl,22.6%,8.15%,19.9%,3.8%,27.5%,29.9%
Cc1ccc(S(=O)(=O)NC2CC3(C)CCC2C3(C)C)cc1 (configuration not stated),-0.6%,-20.4%,-5.55%,-46.1%,14.8%,-4.45%
COc1cccc2c(Nc3ccc(S(=O)(=O)Nc4ncccn4)cc3)c3ccc([N+](=O)[O-])cc3nc12,59.8%,12.1%,29.2%,11.2%,32.2%,16.2%
CC(=O)OC1CCC2(C)C(CCC3(C)C2CC=C2C4CC(C)(C)CCC4(C)CCC23C)C1(C)C (configuration not stated),5.85%,-1%,-8.8%,-1.6%,6.05%,-5.3%
O=C1NCC2Cc3ccccc3C(c3ccccc3)=C12 (configuration not stated),-1.6%,-1.1%,5.6%,-6.15%,-3.9%,-4.25%
COC(=O)CCNC(C(=O)O)C(C)(C)SCCC(=O)OC (configuration not stated),-18.6%,-19.1%,-7.9%,24.5%,24.5%,-20.4%
C=C(C)C#CC1(O)C=C(OC)C(OC)=CC1=O (configuration not stated),-36.4%,-12.7%,-10.1%,-61.9%,-13.1%,7.35%
C[n+]1ccc(/C(C#N)=N/O)cc1,-16.4%,-39.9%,-20.6%,20.6%,-25.8%,-28.9%
OCC1OC(n2cc3ccccc3n2)C(O)C1O (configuration not stated),3.55%,4.85%,-5.55%,-3.8%,5.65%,-8.45%
COc1ccc(/C=C2\SC(c3ccc(OC)cc3)N(NC(=O)Cc3ccccc3)C2=O)cc1 (configuration not stated),-14.2%,-34.8%,-6.9%,-63.2%,1.1%,1.15%
